Where “and” joins values, the source holds several entries; their conditions need not be identical. Identical values can stand only once. This is part of a sample that, as a whole, favours compounds with a hit. Of some 83,000 tested, about 20% had one in any assay.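 Single-dose data. Exposure time 48 hours. Values below 10 considered active.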 Calls of active or inactive are those of the source.

The test system of the assay is ACHN renal. The assay can be described thus: NCI-60 one-dose screen, 48 h (100 = growth as untreated, 0 = no growth, -100 = all killed). To be noted: 10 µM unless noted. On the procedure:
Growth inhibition of the ACHN human tumor cell line is measured as a screen for anti-cancer activity. Cells are grown in 96 well plates and exposed to the test compound for 48 hours. Compounds are tested at a single concentration, which is 10^-5 M for most compounds. The reported endpoint is percent growth (GI% or GIPRCNT), where numbers from 0 - 100% represent growth inhibition, and numbers from -100% - 0 represent cell death. For example, a value of 40 represents 60% growth inhibition. A value of 0 means no net growth occurred over the course of the experiment. A value of -40 indicates 40% of cells at the beginning of the experiment died by the end of the experiment. A value of -100 means all cells are dead at the end of the experiment.
NCI-60 Human Tumor Cell Lines Screen was performed using the standard one-dose NCI protocol, which is described in more detail at https://dtp.cancer.gov/discovery_development/nci-60/default.htm.
Compounds with GIPRCNT values below 10 were considered active. Activity score was based on GIPRCNT using the following formula: […]
Score is 0 for GIPRCNT values of 100 or above, 50 for GIPRCNT values of 0, and 100 for GIPRCNT values of -100.
For the molecule `Oc1ccc(O)c(Cl)c1`, the growth was 95.9% (inactive) and 101% (inactive).

As for `CCCCS(=O)(=O)Cl`, the growth was 110% (inactive).

Turning to `Cc1ccc(P(=O)(O)O)cc1`, the growth was 109% (inactive).

Regarding `O=C(O)c1ccccc1N(CCO)CCCl`, the growth is 95% (inactive).

As to `COC(=O)CCP(CCC(=O)OC)c1ccccc1`, the growth was 108% (inactive).

On to `O=C(O)C(Br)CBr` (stereo not given), for which the growth is 97.4% (inactive).

For `Oc1cc(Cl)ccc1Oc1ccc(Cl)cc1Cl`, the growth was 7.4% (active).

`COc1ccc2c(c1)c(-c1nc(-c3cn(C)c4ncccc34)cs1)cn2CCCCN1CCOCC1`: the growth was 32% (inactive).

Take `Cc1cc[c-]cc1.Fc1c[c-]c(-c2ccccn2)c(F)c1.[Pt+2].c1ccc([PH+](c2ccccc2)c2ccccn2)cc1`: the growth is 69% (inactive).

Take `CCN1C(=O)CC(=O)N(CC)C1=S`: the growth is 101% (inactive).

For `O=C(O)c1ccc(=O)[nH]c1`, the growth was 100% (inactive) and 106% (inactive).

As to `O=S(=O)(c1ccc(O)cc1)c1ccccc1O`, the growth was 98.7% (inactive).

As for `CCCCn1c(=O)c(C(=O)NCc2ccccc2Cl)c(O)c2ccccc21`, the growth is 81.3% (inactive).

In the case of `CCC(=O)C(CC(C)[N+](C)(C)C)(c1ccccc1)c1ccccc1` (stereo not given), the growth is 102% (inactive).

For the molecule `COc1ccc(/C=C(/C)[N+](=O)[O-])cc1OC`, the growth is -1.7% (active) and -73% (active).

As for `O=c1[nH]c(=O)n(Cl)c(=O)n1Cl`, the growth is 109% (inactive) and 107% (inactive).

Turning to `CC1(C)CN=C(NN=C(/C=C/c2ccc(C(F)(F)F)cc2)/C=C/c2ccc(C(F)(F)F)cc2)NC1`, the growth is -84.2% (active).

For `Nc1ccc2c(c1)Cc1cc(N)ccc1-2`, the growth is 97% (inactive).

On to `O=C1NC(=O)C(=Cc2ccccc2)C(=O)N1`, for which the growth was 99.5% (inactive) and 112% (inactive).

As to `C[C@]12CC[C@H]3[C@@H](CC=C4c5nc(N)sc5CC[C@@]43C)[C@@H]1CC[C@@H]2O`, the growth is 106% (inactive).

Turning to `C=C1C(=O)OC2CC3(C)OC3C3OC3C3=CC(OC3=O)C12` (stereo not given), the growth was -5.94% (active) and -29% (active).

As for `COc1ccc(CN)cc1OC`, the growth was 103% (inactive) and 95.9% (inactive).

`CC(=O)Cc1ccc2c(c1)OCO2`: the growth was 108% (inactive).

Turning to `[N-]=[N+]=CC(=O)CCC(=O)C=[N+]=[N-]`, the growth was 95% (inactive).

Consider `O=CC1(c2ccccc2)CCN(Cc2ccccc2)CC1`, for which the growth was 112% (inactive).

Regarding `C[N+]12CCC34C5=CC(=O)C(=O)C=C5[N+]5(C)C(=O)CC6OCC=C(C1)C(CC32)C6C45` (stereo not given), the growth is 101% (inactive).

Regarding `CC(C)CCC1C(=O)NC(=O)NC1=O`, the growth is 100% (inactive).

Turning to `COc1ccc2c(c1)C1(C)CCN(C)CC(C1)C2O` (stereo not given), the growth is 104% (inactive).

On to `CC1=C(C)C(=O)O[C@@H]([C@](C)(O)[C@]2(O)CC[C@@]3(O)[C@@H]4C[C@H]5O[C@]56CC=CC(=O)[C@]6(C)[C@H]4CC[C@]23C)C1`, for which the growth was -72.4% (active).

For the molecule `O=C(NC(Cl)=C(Cl)Cl)P(=O)(c1ccccc1)c1ccccc1`, the growth is 112% (inactive).

Regarding `O=[N+]([O-])c1ccc(P(=O)(O)O)cc1`, the growth was 98.8% (inactive).

Regarding `O=[P+](O)c1cccnc1`, the growth was 110% (inactive).

On to `Cc1c(C)c(N)c(C)c(C)c1N`, for which the growth is -8.61% (active).

Consider `C[C@]12CC[C@H](O)C[C@@H]1CC[C@@H]1[C@@H]2CC[C@]2(C)OC(=O)CC[C@@H]12`, for which the growth was 107% (inactive).

As for `COC[C@H]1OC(=O)c2coc3c2[C@@]1(C)C1=C(C3=O)[C@@H]2CCC(=O)[C@@]2(C)C[C@H]1OC(C)=O`, the growth is 42.2% (inactive).

Consider `C[C@]12CC[C@H]3[C@@H](C[C@@H]4SC(Nc5ccccc5)=N[C@@]45C/C(=N/O)CC[C@]35C)[C@@H]1CCC2=O`, for which the growth is 60.4% (inactive).

Take `CO/N=C1\CC[C@]2(C)[C@H]3CC[C@]4(C)C(=O)CC[C@H]4[C@@H]3C[C@@H]3SC(N)=N[C@@]32C1`: the growth is 100% (inactive).

On to `CC/C(=C(\c1ccc(OCCN2CCOCC2)cc1)c1ccc(OC(=O)Cc2ccccc2)cc1)c1ccc(Cl)cc1`, for which the growth is 117% (inactive).

Take `C=CC[PH+](c1ccccc1)c1ccccc1.C=CC[PH+](c1ccccc1)c1ccccc1.[Pt+2].[S-]c1ncccn1.[S-]c1ncccn1`: the growth is -43.3% (active).

For the molecule `Oc1ccccc1C=NCCN=Cc1ccccc1O.[Fe]`, the growth is 92.3% (inactive).

The values are drawn from PubChem BioAssay (NCI).
